High-throughput results (PubChem)
Most compounds without a hit are left out; they make up all but 12% or so of the library.
SARS PLpro yeast: SARS-CoV PLP inhibition in yeast | Potency, µM (doses to about 32.9 µM), most hits filed as activators | S. cerevisiae expressing SARS-CoV PLpro, growth rescue | hit rate 0.19% among 330,000 | AID 485353; calls by dose curve; note: nearly all actives have a fitted effect of over 55% in size
Sm TGR block: blocks Schistosoma mansoni thioredoxin glutathione reductase; Q962Y6; purified TGR, DTNB reduction, TNB absorbance 405 nm; Potency, µM (titrated, usually from 114 µM), usual class: inhibitors; hit rate 3% among 360,000; AID 485364; note: nearly all actives have a fitted effect of over 60% in size
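Kinetic colorimetric format: TGR-catalysed, NADPH-driven DTNB reduction monitored via TNB absorbance. Enzyme dispensed at 20 nM; compound exposure 15 min at room temperature before reaction start.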
Pf growth 96h: P. falciparum growth inhibition at 96 hours; P. falciparum luciferase reporter growth, 96 h; Potency, µM (top dose mostly 28.7 µM), actives largely listed as inhibitors; hit rate 6.9% among 320,000
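Two parasite generations (96 h, 37 C, 5% CO2) of compound exposure in infected erythrocytes (0.05% parasitemia, 2% hematocrit). Luciferase-reporter P. falciparum; decreased luminescence indicates inhibited growth, aimed at apicoplast-acting delayed death.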
Pf growth 48h: P. falciparum growth inhibition at 48 hours (one generation) | hit rate 5.9% among 310,000 | AID 504832 | Potency, µM (doses to about 28.7 µM), hits mostly inhibitors | P. falciparum luciferase growth in erythrocytes, 48 h
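Luciferase-expressing parasites in RBCs, 2% Hct / 0.1% parasitemia final; RPMI 1640 + 0.5% Albumax; 37 C, 5% CO2, one generation; luminescence read-out, lower signal = inhibition.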
Numbers stand for hits; 0 = inactive; ? = inconclusive; - = no result shown; [ ] = remark or other dose. Unless noted, calls come from the whole dose curve; as a rule, active = well fitted curve in the direction sought with a large enough effect; inconclusive = small, poorly fitted or top-dose-only effect, or another doubt; inactive = no such curve, though single readings can be large; an effect the other way counts as inactive or inconclusive.

SMILES	SARS PLpro yeast	Sm TGR block	Pf growth 96h	Pf growth 48h
CCN(CC)C(=O)CSc1nc2c(sc(=S)n2-c2ccccc2)c(=O)n1-c1ccc(OC)c(OC)c1	0	0	0	4.7µM
CN(CC(=O)Nc1ccccc1Cl)C(=O)Cn1cnc2ccccc2c1=O	0	0	0	?
COC(=O)c1[nH]c2cc(OC)ccc2c1NC(=O)CN1CCC(C(N)=O)CC1	0	0	0	0
Cc1cccc(NC(=S)N/C(=N/S(=O)(=O)c2ccccc2)c2ccccc2)c1	0	?	-	0
COCc1ccc(C(=O)N2CCCC(Nc3ccc4c(c3)OCCO4)C2)o1 (stereo unspecified)	0	?	0	0
O=C(c1cccc(F)c1)N1CCN(Cc2ccco2)CC1	0	0	6.57µM	0
Cc1c(C(=O)N2CCC(C)CC2)c(S(=O)(=O)N(Cc2ccccc2)C(C)(C)C)c(C)n1C	-	0	-	-
CNC(=O)COc1coc(CN2CCN(c3ccc(F)cc3)CC2)cc1=O	0	0	?	0
CCOC(=O)c1c(C)nc2sc3c(c2c1-c1ccc(OC)cc1)NC(c1ccccc1)NC3=O (stereo unspecified)	0	0	4.1µM	13µM
CC(=O)c1ccc(NC(=O)CSc2cn(CC(=O)N(C(C)C)C(C)C)c3ccccc23)cc1	-	0	-	-
CCN(CC)C(=O)CSc1nc2c(sc(=S)n2-c2ccccc2)c(=O)n1-c1ccc(OC)cc1OC	0	0	?	6.6µM
CCOC(=O)/C=c1\s/c(=C\c2ccc3c(c2)OCCO3)c(=O)n1CC(=O)NCC1CCCO1 (stereo unspecified)	0	0	0	0
COC(=O)c1c(C)nn(-c2ccc(OC(F)(F)F)cc2)c1-c1snnc1C	0	0	13µM	?
COc1ccccc1-c1noc(-c2ccc(N3CCN(c4ccccc4)CC3)c([N+](=O)[O-])c2)n1	-	0	-	-
CCn1c(=O)n(CC)c2cc(N3CCCC3)c(NC(=O)c3cc(Br)ccc3OC)cc21	0	0	?	9.3µM
CCOC(=O)c1cc2c(=O)n3ccccc3nc2n(Cc2ccco2)c1=NC(=O)c1ccc(OC)cc1	0	?	0	9.3µM
CC1CC(C)CN(S(=O)(=O)c2ccc3c(c2)oc(=O)n3CC(=O)N2CCOCC2)C1 (stereo unspecified)	0	0	?	-
CN(C)/C=C/C(=O)c1ccn(S(=O)(=O)c2ccccc2)c1	0	0	?	?
CC(C)CC1c2[nH]c3ccccc3c2CCN1C(=O)C1CCOCC1 (stereo unspecified)	0	0	0	4.65µM
Cc1cccc(-c2cc3c(nn2)-c2ccccc2C3=O)c1	0	0	-	1.3µM
CCCOc1ccc(NC(=O)CC2C(=O)N(c3ccccc3)C(=O)N2CCC(C)C)cc1 (stereo unspecified)	-	0	-	-
CCOC(=O)c1cccc(NC(=O)CC2C(=O)N(c3ccccc3)C(=O)N2Cc2ccco2)c1 (stereo unspecified)	-	0	-	-
O=C(NCc1ccccc1)c1cnc2sc(N3CCCC3)nn2c1=O	-	0	-	-
CCc1ccc(S(=O)(=O)c2cn(Cc3ccccc3F)c3cc(OC)c(OC)cc3c2=O)cc1	-	0	-	-
O=C(CCC(=O)Nc1cc(C(F)(F)F)ccc1Cl)N/N=C\c1cc([N+](=O)[O-])ccc1O	0	0	0	13µM
SMILES	SARS PLpro yeast	Sm TGR block	Pf growth 96h	Pf growth 48h
CC(C)CC1c2[nH]c3ccccc3c2CCN1C(=O)CCC(=O)N(C)C (stereo unspecified)	0	0	6.57µM	0
C[C@@H](C(=O)NCc1ccccn1)[C@H]1C[C@]1(C)[C@H](NC(=O)OCc1ccccc1)c1ccccc1	0	0	?	?
Cc1ccc(Cn2c(C(=O)NCCCN3CCOCC3)cc3sccc32)cc1	0	0	0	12µM
CCc1nc(NCCN2CCOCC2)c2oc3ccccc3c2n1	0	0	?	-
COC(=O)c1[nH]c2ccc(C)cc2c1NC(=O)CN1CCN(c2ccccc2)CC1	0	0	-	10µM
Cc1ncsc1CCC(=O)N1CCCC(Nc2ccc(F)c(F)c2)C1 (stereo unspecified)	0	0	12µM	0
N#Cc1cccc(NC(=O)Cn2nc(Cc3ccncc3)c3ccccc3c2=O)c1	-	0	-	-
Cn1c(-c2ccccc2)cnc1SCc1nc2ccccc2c(=O)[nH]1	0	0	2.33µM	0
CC1(C)CC(CCNC(=O)CCl)(c2ccccc2)CCO1 (stereo unspecified)	0	45µM	?	?
CCOc1ccc(NC(=O)CCCc2nc(-c3cccc(OC)c3)no2)cc1	-	0	-	-
COc1cnc(-c2ccccn2)[nH]c1=O	0	0	5.9µM	0
CN1CCC(=O)N([C@H](CSc2ccccc2)Cc2ccccc2)CC1	0	0	?	0
N#C/C(=C\c1ccc(Cl)cc1)c1nc(-c2cc3c(ccc4ccccc43)oc2=O)cs1	-	0	-	-
CCn1c(=O)n(CC)c2cc(N3CCCC3)c(NC(=O)c3ccccc3C)cc21	0	0	9.3µM	?
CC(C)CN1CCC(=O)N([C@H](CSc2ccc(Br)cc2)Cc2ccccc2)CC1	0	6.3µM	?	?
CCOC(=O)c1c(S(=O)(=O)N2CCCC(C(=O)Nc3ccc(C)cn3)C2)c(C)n(C)c1C (stereo unspecified)	0	0	0	13.1µM
O=C(NCCc1ccccc1C(F)(F)F)C1CCC(=O)N(CCCN2CCCC2=O)C1 (stereo unspecified)	0	0	9.3µM	0
CCNC(=S)N/N=C(\C)c1ccc2ccccc2c1OC(F)F	0	0	?	10µM
COc1ccc(CNC(=O)C(=O)NCC(c2ccco2)S(=O)(=O)c2ccc(C)cc2)cc1 (stereo unspecified)	-	0	-	-
CCOCCCn1c(=NC(=O)c2ccco2)c(C(=O)OCC)cc2c(=O)n3cccc(C)c3nc21	0	0	?	0
CCc1nc(NCCCN2CCOCC2)c2oc3ccccc3c2n1	0	0	5.9µM	?
CC(=O)N1CCN(c2ccc(NC(=O)C(C)Oc3ccc(Cl)cc3Cl)cc2)CC1 (stereo unspecified)	0	0	?	-
COC(=O)c1[nH]c2ccc(Cl)cc2c1NC(=O)CN1CCC(C(N)=O)CC1	0	0	?	12µM
C/C=C/C(=O)N1c2ccc(C)cc2C(C)=CC1(C)C	0	0	0	0
CCOC(=O)C1CCCN(c2nc3c(S(=O)(=O)c4ccc(Br)cc4)nnn3c3ccsc23)C1 (stereo unspecified)	-	0	-	-
SMILES	SARS PLpro yeast	Sm TGR block	Pf growth 96h	Pf growth 48h
CCN(CC(=O)Nc1ccc(C(=O)OC)cc1)C1CCCCC1	0	0	0	0
CN1CCN(C(=O)C2CCCN(S(=O)(=O)c3ccc(Cl)cc3)C2)CC1 (stereo unspecified)	0	0	0	0
Cc1ccc(CNC(=O)Cn2c(=O)oc3ccccc32)o1	0	28.2µM	?	?
COc1ccc(-c2cc3c(nn2)-c2ccccc2C3=O)cc1	0	0	1.9µM	0
O=C(NCCNc1ccc([N+](=O)[O-])cc1C(F)(F)F)c1ccccc1	0	0	13.1µM	?
Cc1nnsc1-c1c(C(=O)Oc2ccccc2)c(C)nn1-c1ccccc1	0	0	13µM	9.3µM
CC(=O)c1cc(C(=O)N2CCc3c([nH]c4ccccc34)C2CC(C)C)[nH]n1 (stereo unspecified)	0	0	9.28µM	?
